Data reported in the supplement of paper PMC6555819.

test system: RXRa homodimer (NR concentration 180 nM); assay: PBM binding z-score (relative to random genomic background probes); higher = stronger binding; sequences stand for … in GC…GCGATTGACAGCGTAGAATGAAGG
In short: (§1)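 For binding z-scores, the reference was random background probes on custom Agilent 4×180K protein-binding microarrays. These arrays were incubated 1 h with ligand-free nuclear receptor dimers in PBS pH 7.4, 2% milk, 0.02% Triton X-100, 1 mM DTT, 0.2 mg/mL BSA and 0.4 mg/ml salmon testes DNA. Fluorescence was scanned after antibody detection of each partner (one per run) and regression-normalized.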

Compared with CAAACTAGGTCAGAACAGGACAGTGAAGGATGAT, TCTAGTAGATCAACAGGAGGTTAAGAAAGATCGA is lower in PBM binding z-score: 1.28 for the first, 0.901 for the second.

Going from TCATATAGATAAAAGGTGAAAGTCGGTGTGGTAA to TCTCGGTGGACACGAAAGGTCAGAGCTCGACATC, the PBM binding z-score rises from 2.41 to 4.52.

Compared with CCTAGCAGGCCAGGGTCTCTCAAGCATTTCGCTT, TTACCAAGGTGAGCTGAGGTCGTTGAACCAACTC is higher in PBM binding z-score: -0.675 for the first, 1.57 for the second.

Compared with ATCGAAAGGTCGAGGTGATTATAGAGAAAGGGAA, CGTCCAAGGTCAAAGGTCGGTGAAGAGATGACGG is higher in PBM binding z-score: 4.29 for the first, 8.84 for the second.

First: AGAATGATGTTATACGTAGATCAGGGAAGAAAGT
Second: ATTCCAAGGTGATCGTGAGGTCGTTGATACTAAC
The PBM binding z-score of the first is lower: -0.0318 for the first, 1.4 for the second.

First: TCTAGCAGGCCACAGGGTCACTCAAGAGGTACGG
Second: TGTCAAAGTTCAAAGGAAACGTAAGTATCCACAC
The PBM binding z-score of the first is lower: 3.39 for the first, 4.12 for the second.

Going from GGAACGATGGCATTCGAGTTGATAGCATGGCGAT to CTCGAAAGGTCGTGCTCAGGTGAGTATTCCAAAC, the PBM binding z-score rises from -0.284 to 4.55.

Going from TCTCGGAGGACACGAAGGTCAGAGGTTTCCAGAG to ATATGTAGCTTATCGGGTCATTCAGTTTGCGCAT, the PBM binding z-score rises from 2.29 to 2.35.

First: CCGACTGGGGCACAAAGGTTACCATACCATCCGG
Second: GGAACGAGGGGAAAGTTGATAGCATCTGTCGACG
The PBM binding z-score of the first is higher: 2.52 for the first, 0.258 for the second.

First: CGAACTAGGTGATCCAGGACAGTGAATACATTGA
Second: TCATATAGGTAAACGGTGAAAGTCGGTGTGGTAA
The PBM binding z-score of the first is lower: 0.363 for the first, 0.601 for the second.

First: CCGACTGGGGCAGAAAGGTTGCCATACCATCCGG
Second: ATAGGTAGGTTAGCTGGGGTCATTCAGACTAGGC
The PBM binding z-score of the first is lower: 0.422 for the first, 5.46 for the second.

First: CCTACTGGGCCATAAGGTCATTGATATCAACGTT
Second: TCTAGCAGGCCCGAGGGTCACTCAAGAGGTACGG
The PBM binding z-score of the first is higher: 3.28 for the first, 2.42 for the second.

Compared with CCTACAGGGCCACGAAAGGTCATTGATTCAGTGA, TCTCGGAGGACACCAAGGTCAGAGCTTTCCAGAG is lower in PBM binding z-score: 5.27 for the first, 1.75 for the second.

Going from CCTTACGGGTCACTCCAGGTTGTAGCATCGGAGT to TAGCCTACGTCAGATCGGGCCAGTATACGCTATA, the PBM binding z-score falls from 4.11 to -0.569.

Compared with CAAACTAGGTCACGATAGGTCAAAGTCGAATGAC, GCTGCTAGGTCAACTGATGGTCAGCAAAAGCTCG is lower in PBM binding z-score: 5.99 for the first, 2.99 for the second.

Compared with ATACCAAGGTGATCGTGGGGTCGTTGATACTAAC, ATATGTAGGTTGTCGGGTCATTCAGTTTGCGCAT is higher in PBM binding z-score: 2.34 for the first, 2.44 for the second.

First: TCAGACAGGTGAAGGTAACGCAGGTACGCAGTCG
Second: CAAACTAGGTCACCGGAAGTTCAAAGTCCGCATG
The PBM binding z-score of the first is lower: 1.05 for the first, 4.64 for the second.

Compared with TCTTGTAGATCAAAGGTAAAGAAAGCCGAAGCCT, CAAACTAGGTCACCGGAAGGTCAACGTCCGCATG is higher in PBM binding z-score: 0.881 for the first, 7.28 for the second.

First: CCAGACAGGTGAGAAGGTAAATCAGCCTCGATTA
Second: TCTGCTAGGTCAGTTGGTCAGTTAACGAGCTGCC
The PBM binding z-score of the first is lower: 0.202 for the first, 0.575 for the second.

First: AGTCAAAGTTCATCTAGGTAACGTAGGATATGCT
Second: CCTACTGGGACAAGGTCATTGATCAGTCAAAGCA
The PBM binding z-score of the first is higher: 4.86 for the first, 3.71 for the second.

test system: THRa:RXRa (NR concentration 90 nM, RXRa partner concentration 90 nM); assay: as above
In short: as §1

Compared with CAAACTAGGTCAGAACAGGACAGTGAAGGATGAT, TCTAGTAGATCAACAGGAGGTTAAGAAAGATCGA is lower in PBM binding z-score: 3.7 for the first, 0.727 for the second.

First: TCATATAGATAAAAGGTGAAAGTCGGTGTGGTAA
Second: TCTCGGTGGACACGAAAGGTCAGAGCTCGACATC
The PBM binding z-score of the first is lower: 1.24 for the first, 2.96 for the second.

First: CCTAGCAGGCCAGGGTCTCTCAAGCATTTCGCTT
Second: TTACCAAGGTGAGCTGAGGTCGTTGAACCAACTC
The PBM binding z-score of the first is lower: -0.53 for the first, 4.77 for the second.

First: ATCGAAAGGTCGAGGTGATTATAGAGAAAGGGAA
Second: CGTCCAAGGTCAAAGGTCGGTGAAGAGATGACGG
The PBM binding z-score of the first is lower: 2.54 for the first, 4.24 for the second.

First: AGAATGATGTTATACGTAGATCAGGGAAGAAAGT
Second: ATTCCAAGGTGATCGTGAGGTCGTTGATACTAAC
The PBM binding z-score of the first is lower: -0.0993 for the first, 3.55 for the second.

Compared with TCTAGCAGGCCACAGGGTCACTCAAGAGGTACGG, TGTCAAAGTTCAAAGGAAACGTAAGTATCCACAC is lower in PBM binding z-score: 2.94 for the first, 1.62 for the second.

First: GGAACGATGGCATTCGAGTTGATAGCATGGCGAT
Second: CTCGAAAGGTCGTGCTCAGGTGAGTATTCCAAAC
The PBM binding z-score of the first is lower: 0.175 for the first, 4.04 for the second.

Compared with TCTCGGAGGACACGAAGGTCAGAGGTTTCCAGAG, ATATGTAGCTTATCGGGTCATTCAGTTTGCGCAT is lower in PBM binding z-score: 3.07 for the first, 3.03 for the second.

First: CCGACTGGGGCACAAAGGTTACCATACCATCCGG
Second: GGAACGAGGGGAAAGTTGATAGCATCTGTCGACG
The PBM binding z-score of the first is higher: 1.51 for the first, 0.0347 for the second.

Compared with CGAACTAGGTGATCCAGGACAGTGAATACATTGA, TCATATAGGTAAACGGTGAAAGTCGGTGTGGTAA is lower in PBM binding z-score: 1.38 for the first, 0.081 for the second.

Going from CCGACTGGGGCAGAAAGGTTGCCATACCATCCGG to ATAGGTAGGTTAGCTGGGGTCATTCAGACTAGGC, the PBM binding z-score rises from -0.0628 to 5.2.

First: CCTACTGGGCCATAAGGTCATTGATATCAACGTT
Second: TCTAGCAGGCCCGAGGGTCACTCAAGAGGTACGG
The PBM binding z-score of the first is higher: 4.14 for the first, 1.67 for the second.

First: CCTACAGGGCCACGAAAGGTCATTGATTCAGTGA
Second: TCTCGGAGGACACCAAGGTCAGAGCTTTCCAGAG
The PBM binding z-score of the first is higher: 4.25 for the first, 3.13 for the second.

Going from CCTTACGGGTCACTCCAGGTTGTAGCATCGGAGT to TAGCCTACGTCAGATCGGGCCAGTATACGCTATA, the PBM binding z-score falls from 4.56 to 0.901.

Going from CAAACTAGGTCACGATAGGTCAAAGTCGAATGAC to GCTGCTAGGTCAACTGATGGTCAGCAAAAGCTCG, the PBM binding z-score falls from 4.65 to 2.91.

Compared with ATACCAAGGTGATCGTGGGGTCGTTGATACTAAC, ATATGTAGGTTGTCGGGTCATTCAGTTTGCGCAT is higher in PBM binding z-score: 3.15 for the first, 3.2 for the second.

Going from TCAGACAGGTGAAGGTAACGCAGGTACGCAGTCG to CAAACTAGGTCACCGGAAGTTCAAAGTCCGCATG, the PBM binding z-score rises from 1.01 to 3.85.

Going from TCTTGTAGATCAAAGGTAAAGAAAGCCGAAGCCT to CAAACTAGGTCACCGGAAGGTCAACGTCCGCATG, the PBM binding z-score rises from 0.386 to 4.63.

Going from CCAGACAGGTGAGAAGGTAAATCAGCCTCGATTA to TCTGCTAGGTCAGTTGGTCAGTTAACGAGCTGCC, the PBM binding z-score rises from 0.113 to 1.34.

Going from AGTCAAAGTTCATCTAGGTAACGTAGGATATGCT to CCTACTGGGACAAGGTCATTGATCAGTCAAAGCA, the PBM binding z-score rises from 3.08 to 3.47.
